In PubChem BioAssay (EPA / NIEHS):
Inconclusive results are not listed. Calls of active or inactive are those of the source. Rule for the calls, unless noted: active = hit-call score of the fitted dose curve at least 0.9, where 1 is the maximum; inconclusive = response in the unintended direction; inactive = score below 0.9.

Tests used:
[1] = read-out: X-box binding protein 1 (XBP1), XBP1 (gene 7494); assay: LTEA_HepaRG_XBP1: Life Technologies and Expression Analysis (LTEA) Assay for X-box binding protein 1 (XBP1) using HepaRG (AID 2283540; active = hit-call score of the fitted dose curve at least 0.9, where 1 is the maximum; inactive = score below 0.9); details: mRNA level, 48 h; actives raise or lower the signal
In short: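 Transcript levels of XBP1, measured by qRT-PCR and normalised to three housekeeping genes, were fitted bidirectionally relative to 0.5% DMSO controls. Human HepaRG cells received eight-point half-log dilutions from 100 uM for 48 h.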

[2] = ATG_XTT_Cytotoxicity: Cytotoxicity Assessment in the Attagene TRANS-FACTORIAL HepG2 Assay (AID 2283584)
In short: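 Cells: human HepG2, transiently transfected with MRTU reporter constructs. Exposure 24 h. Readout: XTT, cell number. Baseline/neg ctrl DMSO; loss-of-signal scored.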

[3] = molecular target: Cellular tumor antigen p53 (Homo sapiens) (UniProt P04637); assay: TOX21_p53_BLA_p2_ratio: Tox21 HCT-116 p53 Agonism Beta-lactamase Assay, Ratio, Phase 2 (AID 2283592)
Sequence of Cellular tumor antigen p53 (Homo sapiens) (P04637 whole entry, looked up): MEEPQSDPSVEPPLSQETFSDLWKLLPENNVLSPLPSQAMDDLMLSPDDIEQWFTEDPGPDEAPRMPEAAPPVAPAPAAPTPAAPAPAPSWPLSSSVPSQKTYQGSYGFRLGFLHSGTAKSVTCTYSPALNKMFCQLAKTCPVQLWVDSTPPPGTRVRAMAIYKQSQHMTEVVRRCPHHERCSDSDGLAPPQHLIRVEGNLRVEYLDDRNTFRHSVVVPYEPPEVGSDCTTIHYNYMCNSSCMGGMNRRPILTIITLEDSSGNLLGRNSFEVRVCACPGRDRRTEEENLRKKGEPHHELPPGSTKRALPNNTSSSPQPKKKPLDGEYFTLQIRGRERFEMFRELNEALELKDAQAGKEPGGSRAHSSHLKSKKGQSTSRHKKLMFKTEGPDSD
In short: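 Plated HCT116 p53-bla cells (4000/well) received compound after 5 h, then 16 h at 37C/5% CO2. CCF4-AM added, 2 h RT. Ratio of 460 to 530 nm emission taken as the p53 reporter signal.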

[4] = molecular target: Cellular tumor antigen p53 (Homo sapiens) (UniProt P04637); assay: TOX21_p53_BLA_p3_ratio: Tox21 HCT-116 p53 Agonism Beta-lactamase Assay, Ratio, Phase 3 (AID 2283596)
In short: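 Cells were seeded at 4000/well, rested 5 h at 37C, then dosed with DMSO compound solutions (217-fold dilution) for 16 h. CCF4-AM substrate was loaded for 2 h at room temperature, and the 460/530 nm emission ratio was fitted for gain of signal versus DMSO.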

[5] = TOX21_p53_BLA_p4_viability: Viability Assessment in the Tox21 HCT-116 p53 Agonism Beta-lactamase Assay, Phase 4 (AID 2283597);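 note: hits lower the luminescence signal meaning cytotoxicity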
In short: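 Readout: ATP luminescence (CellTiter-Glo), measured 30 min after reagent addition at RT. The reagent followed a 2 h CCF4-AM incubation, and the cells had been exposed to compound for 16 h at 37C.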

[6] = molecular target: Cellular tumor antigen p53 (Homo sapiens) (UniProt P04637); assay: TOX21_p53_BLA_p5_ratio: Tox21 HCT-116 p53 Agonism Beta-lactamase Assay, Ratio, Phase 5 (AID 2283599)
In short: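 Beta-lactamase reporter ratio (blue 460 nm over green 530 nm, 405 nm excitation) after 2 h CCF4-AM loading, in HCT-116 cells exposed 16 h at 37 C to compounds pinned at 217-fold dilution. Increases relative to DMSO baseline scored.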

[7] = molecular target: Cellular tumor antigen p53 (Homo sapiens) (UniProt P04637); assay: TOX21_p53_BLA_p4_ratio: Tox21 HCT-116 p53 Agonism Beta-lactamase Assay, Ratio, Phase 4 (AID 2283601)
In short: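 Signal is the blue/green (460nm/530nm) ratio of cleaved versus uncleaved CCF4-AM substrate, read after 2 h substrate loading. Cells were HCT116 carrying the p53-responsive beta-lactamase reporter, dosed 16 h at 37C, 5% CO2; CellTiter-Glo measured in parallel.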

[8] = Tanguay_ZF_120hpf_MORT_legacy: (Legacy) Oregon State University Tanguay Lab 120 Hour Post-fertilization zebrafish Assay for Mortality (AID 2283633)
In short: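 5D WT zebrafish, chorion removed 4 hpf; 1 embryo/well from 6 hpf; static exposure to 120 hpf, 28C, dark, sealed. Final DMSO 0.64%. Readout: binary mortality, brightfield, 24 + 120 hpf; DMSO as negative control.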

[9] = Tanguay_ZF_120hpf_EYE_legacy: (Legacy) Oregon State University Tanguay Lab 120 Hour Post-fertilization zebrafish Assay for Eye Malformation (AID 2283636);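 note: binary presence or absence of eye malformation scored by brightfield in 120 hpf larvae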
In short: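 Binary brightfield scoring of eye defects at 120 hpf after static exposure from 6 hpf of single pronase-dechorionated wild-type embryos (28C, 0.64% DMSO). Non-mortality endpoints omitted where embryos died; fit vs DMSO.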

[10] = Tanguay_ZF_120hpf_SNOU_legacy: (Legacy) Oregon State University Tanguay Lab 120 Hour Post-fertilization zebrafish Assay for Snout Malformation (AID 2283637)
In short: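 Binary snout-malformation call at 120 hpf in wild-type 5D embryos, chorion removed by pronase, under static exposure from 6 hpf at 28C (0.64% DMSO). Embryos dying by 24 or 120 hpf excluded.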

[11] = Tanguay_ZF_120hpf_JAW_legacy: (Legacy) Oregon State University Tanguay Lab 120 Hour Post-fertilization zebrafish Assay for Jaw Malformation (AID 2283638);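 for AC50: active means more embryos with jaw malformation than DMSO controls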
In short: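 Steps: dechorionate 4 hpf embryos (pronase); plate 1/well at 6 hpf; add test chemical, 0.64% DMSO final; seal, cover, hold at 28C statically to 120 hpf; score jaw defect presence/absence microscopically. Dead embryos not scored.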

[12] = Tanguay_ZF_120hpf_OTIC_legacy: (Legacy) Oregon State University Tanguay Lab 120 Hour Post-fertilization zebrafish Assay for Otic Vesicle Malformation (AID 2283639)
In short: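 Statically exposed wild-type 5D zebrafish embryos, kept sealed and dark at 28C through 120 hours post fertilization, were examined by brightfield microscopy for otic vesicle defects. Responses were recorded as present or absent and analysed relative to DMSO.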

[13] = Tanguay_ZF_120hpf_PE_legacy: (Legacy) Oregon State University Tanguay Lab 120 Hour Post-fertilization zebrafish Assay for Pericardial Edema (AID 2283640);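 for AC50: potency for increased incidence of pericardial edema versus DMSO baseline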
In short: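 Embryos from wild-type 5D adults were staged, then dosed in 0.64% DMSO. They were kept sealed in the dark at 28C until 120 hpf. Pericardial edema was then recorded as present or absent.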

[14] = LTEA_HepaRG_LDH_cytotoxicity: Cytotoxicity Assessment in the Life Technologies and Expression Analysis (LTEA) Assay (AID 2283563)
In short: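 Cells were thawed and plated for 48 h. Medium was then replaced with serum-free induction medium. Chemicals (8 half-log points, maximum 100 uM, 0.5% DMSO) were added in duplicate for 48 h, after which spent medium was assayed for LDH.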

[15] = TOX21_p53_BLA_p3_viability: Viability Assessment in the Tox21 HCT-116 p53 Agonism Beta-lactamase Assay, Phase 3 (AID 2283593);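 note: cells exposed to compound for 16 h before reading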
In short: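 Cellular ATP was quantified by CellTiter-Glo luminescence, read after 30 min at room temperature. Beforehand, HCT116 cells (4000/well) received compound 5 h post-seeding, 217-fold diluted from DMSO, then incubated 16 h at 37C.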

[16] = Tanguay_ZF_120hpf_AXIS_legacy: (Legacy) Oregon State University Tanguay Lab 120 Hour Post-fertilization zebrafish Assay for Body Axis Malformation (AID 2283635)
In short: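 Chorion is removed with pronase at 4 hpf, then single 6 hpf embryos are dosed (final DMSO 0.64%) and held statically at 28C in sealed, foil-covered plates. At 120 hpf body axis malformation is recorded as present or absent.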

[17] = TOX21_p53_BLA_p2_viability: Viability Assessment in the Tox21 HCT-116 p53 Agonism Beta-lactamase Assay, Phase 2 (AID 2283591);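 note: compound exposure lasted 16 h at 37 °C; actives lower the ATP signal meaning cytotoxicity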
In short: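 Cytotoxicity readout: CellTiter-Glo ATP luminescence, 30 min at room temperature, after the beta-lactamase read. Cells were HCT116 exposed 16 h at 37C to compounds pin-transferred at 217-fold dilution from DMSO stocks.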

[18] = TOX21_p53_BLA_p5_viability: Viability Assessment in the Tox21 HCT-116 p53 Agonism Beta-lactamase Assay, Phase 5 (AID 2283600)
In short: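 Workflow: seed 4000 cells per well, wait 5 h, add compounds (DMSO, 217-fold dilution), incubate 16 h, load CCF4-AM 2 h, add CellTiter-Glo, read luminescence after 30 min.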

[19] = Tanguay_ZF_120hpf_YSE_legacy: (Legacy) Oregon State University Tanguay Lab 120 Hour Post-fertilization zebrafish Assay for Yolk Sac Edema (AID 2283634);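 for AC50: actives raise the incidence of yolk sac edema above the DMSO baseline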
In short: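 Dechorionate (pronase, 4 hpf) → place one 6 hpf embryo per well → static compound exposure, sealed and foil-covered, 28C, to 120 hpf → record yolk sac edema as present or absent. Final DMSO 0.64%.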

Measured: AC50

O=C(O)c1cccc(Oc2ccccc2)c1
not listed: [14] | [15] | [16] | [17] | [18] | [19]
inactive: all other assays above

O=c1[nH]c2ccc(S(=O)CCN3CCC(Cc4ccc(F)cc4)CC3)cc2o1 (centres undefined)
not listed: [2] | [4] | [17] | [18] | [19]
inactive: all other assays above

CCCCC(CC)COC(=O)CCCCCCCCC(=O)OCC(CC)CCCC (centres undefined)
not listed: [4] | [5] | [6] | [7] | [14] | [19]
inactive: all other assays above

COC(=O)c1c(Cl)c(Cl)c(C(=O)OC)c(Cl)c1Cl
not listed: [4] | [14] | [17]
inactive: all other assays above

Fc1ccccc1[C@@H](F)COC1CCC(Nc2ncnc3[nH]ncc23)CC1 (some centres undefined)
active: [19] 23.9 µM | [11] 38 µM | [13] 34.9 µM
not listed: [2] | [4] | [14] | [15] | [17]
inactive: all other assays above

Cc1ccc(S(=O)(=O)O)cc1C
not listed: [13] | [14] | [15] | [18] | [19]
inactive: all other assays above

CCOCCOCCOCCO
not listed: [4] | [5] | [11] | [15] | [16] | [17] | [18]
inactive: all other assays above

CCOC(=O)CC(CC(=O)OCC)(OC(C)=O)C(=O)OCC
not listed: [4] | [5] | [6] | [7] | [15] | [17]
inactive: all other assays above
